Measured values taken from the supplement of paper PMC12067926.

Compound: CN(C)C(=O)Nc1ccc(Cl)c(Cl)c1
Test: relative growth (AUC of 72 h growth curve relative to DMSO control, dAUC) (ratio); higher = more growth (less inhibition), active = hit call of the paper
Conditions: 20 µM;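 active = growth AUC significantly below the DMSO wells by Dunnett test; inactive = the rest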
Protocol: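 Environmental bacterial isolates (Iceland stream sediment and Silwood Park soil) and whole stream-sediment communities were grown in LB from a 1:100 dilution with each pesticide at 20 µM (1% DMSO). A600 was read hourly for 72 h and the area under a spline-fitted growth curve (AUC) was computed. dAUC is the mean AUC of 3 biological replicates divided by the mean AUC of the DMSO controls. Significance was tested by Dunnett's test against the DMSO control.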

Target	relative growth
Bacillus 1 (Bacillus foraminis)	0.958 (inactive)
Argrobacterium 1 (Agrobacterium sp.)	0.867 (inactive)
Serratia 1 (Serratia sp. 2015-2462-01)	0.942 (inactive)
Sphingomonas 2 (Sphingomonas sp.)	1.04 (inactive)
Rhizobium 1 (Rhizobium herbae)	1.19 (inactive)
Community 8	1.11 (inactive)
Aeromonas 3 (Aeromonas popoffii)	0.977 (inactive)
Hymenobacter 1 (Hymenobacter glaciei)	1.02 (inactive)
Microbacterium 1 (Microbacterium arborescens)	1.03 (inactive)
Pseudomonas 3 (Pseudomonas mandelii)	1.02 (inactive)
Pseudomonas 5 (Pseudomonas baetica)	1.02 (inactive)
Arthrobacter 1 (Arthrobacter humicola)	0.944 (inactive)
Flavobacterium 2 (Flavobacterium succinicans)	0.961 (inactive)
Community 6	1.03 (inactive)
Aeromonas 1 (Aeromonas sp. AE235)	0.942 (inactive)
Pseudomonas 6 (Pseudomonas sp.)	1.07 (inactive)

Target	relative growth
Paenibacillus 1 (Paenibacillus castaneae)	0.883 (inactive)
Pseudomonas 4 (Pseudomonas peli)	0.939 (inactive)
Community 4	1.09 (inactive)
Carnobacterium 1 (Carnobacterium gallinarum)	0.949 (inactive)
Flavobacterium 1 (Flavobacterium glaciei)	0.999 (inactive)
Pseudomonas 1 (Pseudomonas baetica)	1.03 (inactive)
Prolinoborus 1 (Prolinoborus fasciculus)	0.957 (inactive)
Oryzobacter 1 (Oryzobacter terrae)	1.13 (inactive)
Community 10	1.05 (inactive)
Arthrobacter 2 (Arthrobacter humicola)	0.977 (inactive)
Community 7	1.23 (inactive)
Neobacillus 1 (Neobacillus soli)	0.899 (inactive)
Community 9	1.04 (inactive)
Arthrobacter 3 (Arthrobacter sp.)	0.947 (inactive)
Pseudomonas 2 (Pseudomonas vancouverensis)	0.988 (inactive)
Aeromonas 2 (Aeromonas sobria)	0.943 (inactive)
